Assay outcomes from PubChem BioAssay.
The list is not random: actives were taken first. Their share in the collection is about 21%.
Cycloheximide cs – Cycloheximide Counterscreen for Small Molecule Inhibitors of Shiga Toxin. AID 2314, 2010. max response, %. cell reporter, cycloheximide protein synthesis inhibition counterscreen. 300,000 compounds, 12% hits; in the data active = max response mostly above about 13%, no sharp cut-off; inactive = mostly below about 14%; note: read at 38.3 µM for the half of the compounds with a filed dose; 0% is about no effect
Sm TGR inh – qHTS Assay for the Inhibitors of Schistosoma Mansoni Peroxiredoxins; Potency, µM (series often up to 114 µM), inactives show at the highest dose activity change, negative = inhibition, hits mostly inhibitors; purified TGR, DTNB reduction, TNB absorbance 405 nm; 360,000 compounds, 3% hits; note: potency is the fitted concentration of half-maximal effect; % is set by controls: 0 for no effect and ±100 for the full control effect; nearly all actives have a fitted effect of over 60% in size
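Kinetic colorimetric format: TGR-catalysed, NADPH-driven DTNB reduction monitored via TNB absorbance. Enzyme dispensed at 20 nM; compound exposure 15 min at room temperature before reaction start.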
Shiga inhibitor – A qHTS for Small Molecule Inhibitors of Shiga Toxin. inhibition, % at 38.7 µM. AID 2315, 2010. Vero cells, Shiga toxin protein synthesis inhibition reporter. 290,000 compounds, 9.2% hits; in the data active = inhibition mostly above about 28%, no sharp cut-off; inactive = mostly below about 43%; note: 0% is about no effect
Pf growth 48h – Primary qHTS for delayed death inhibitors of the malarial parasite plastid, 48 hour incubation; P. falciparum luciferase growth in erythrocytes, 48 h; Potency, µM (top dose mostly 28.7 µM), for inactives: top-dose activity change, negative = inhibition, most hits filed as inhibitors; 310,000 compounds, 5.9% hits; AID 504832, 2011; note: potency is the fitted concentration of half-maximal effect; % is set by controls: 0 for no effect and ±100 for the full control effect
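In quantitative HTS format, infected erythrocytes bearing luciferase-reporter parasites were treated for a single generation at 37 C. Luminescence after adding detection reagent served as the growth measure.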
NS1 function inh – qHTS Assay for Inhibitors of Influenza NS1 Protein Function; Potency, µM (series often up to 46.1 µM), without a hit: top-dose activity, positive = more growth; 270,000 compounds, 0.4% hits; AID 2326, 2010; calls by dose curve; note: potency is the fitted concentration of half-maximal effect; actives are rising curves; nearly all actives have a fitted effect of over 50% in size
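In this qHTS, NS1 from influenza A is expressed in budding yeast, where it slows growth. Cells are switched from glucose to 2% galactose medium (pH 6.0, -URA), treated with compound, and growth recovery is read at OD600.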
Pf growth 96h – Primary qHTS for delayed death inhibitors of the malarial parasite plastid, 96 hour incubation | Potency, µM (doses to about 28.7 µM), without a hit: top-dose activity change, negative = inhibition, actives largely listed as inhibitors | 320,000 compounds, 6.9% hits | P. falciparum luciferase reporter growth, 96 h; note: potency is the fitted concentration of half-maximal effect; % is set by controls: 0 for no effect and ±100 for the full control effect
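Plates of compound plus infected erythrocytes (2% hematocrit, 0.05% parasitemia final) incubate 96 hours, 37 C, 5% CO2. Detection reagent added; reduced luminescence from the parasites' luciferase reporter flags inhibition.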
The depositor's hits bear a star; ? = inconclusive; · = not tested or not shown; ! = not confirmed by another sample; [ ] = dose if it differs, or a comment. Unless noted, calls come from the whole dose curve; as a rule, active = well fitted curve in the direction sought with a large enough effect; inconclusive = small, poorly fitted or top-dose-only effect, or another doubt; inactive = no such curve, though single readings can be large; an effect the other way counts as inactive or inconclusive.

SMILES | Cycloheximide cs | Sm TGR inh | Shiga inhibitor | Pf growth 48h | NS1 function inh | Pf growth 96h
CCOc1ccc(S(=O)(=O)Nc2cccc(-c3ccc(N4CCCCCC4)nn3)c2)cc1 | 24.8* | 1.2% | 41.4* | 29.0% | -3.8% | 11.9%
Cc1cc(OCC(=O)N2CCOCC2)c(C(C)C)cc1Cl | -2.0 | -0.1% | 14.0 | 1.5% | 4.1% | ·
CCCCc1ccc(NC(=O)c2cc(-c3ccc(C)c(F)c3)on2)cc1 | · | -14.8% | · | · | · | ·
COc1cc(/C=N\Nc2nc3ccccc3o2)cc(OC)c1OC | 40.5* | -6.5% | 110.4* | 41.8% | 2.6% | 18.8%
O=C(NNC(=O)c1ccc(F)cc1F)c1ccc2c(c1)OCO2 | 48.1* | -9.5% | 62.1* | 142.9% | · | 199.5%
Cc1ccc(-n2nc3c(=O)n(CCCC(=O)NCc4cccc(F)c4)nc(C)c3c2C)cc1 | 30.9 | 4.4% | -7.0 | 10.4µM* | -1.8% | 46.3%
Cc1cc(C[n+]2ccccc2)c2nsnc2c1 | -1.5 | -4.7% | -2.6 | 2.08µM* | -5.5% | ·
CCCCOC(=O)NS(=O)(=O)c1sc(CC(C)C)cc1-c1ccc(Cn2c(CC)nc3c(C)cc(C)nc32)cc1 | · | 6.8% | · | 14.7µM* | ? | ?
S=C(NCCN(C1CCCCC1)C1CCCC1)Nc1cccc(Cl)c1 | -5.8 | -24.8% | -12.5 | 2.94µM* | -3.1% | -2.3%
CC(Oc1ccc(Br)cc1)C(=O)Nc1nc(-c2ccccn2)cs1 (stereo not drawn) | -3.0 | -0.4% | 6.3 | 7.38µM* | -104.9% | 3.7µM*
O=[N+]([O-])c1ccc(N2CCN(C(=S)Nc3cccc(F)c3)CC2)cc1 | -3.6 | 26.6% | -3.3 | 3.29µM* | 0.9% | -14.4%
COc1ccc(N2C(=O)[C@@H]3[C@H](C2=O)[C@H]2c4ccccc4C=CN2[C@@H]3C(=O)Nc2ccccc2)cc1 | 9.2 | 0.0% | -7.4 | · | 27.8% | 9.28µM*
COc1ccccc1-n1c(SCC(=O)N2CCOCC2)nc(O)cc1=O | 6.0 | 2.9% | -3.6 | ? | ? | ?
COc1cccc(-c2nn(-c3ccccc3)cc2CO)c1 | 33.0* | 7.4% | 60.5* | 99.3% | -42.7% | ·
CCCC(C(=O)Nc1ccc(S(=O)(=O)N2CCCC2)cc1)c1ccccc1 (stereo not drawn) | · | 0.5% | · | 10.4µM* | · | ?
Cc1cc(C)n(C(C)CC(=O)NCc2ccccc2C)n1 (stereo not drawn) | · | 3.5% | · | · | · | ·
O=C(NC(=S)Nc1ccc2ncccc2c1)c1ccccc1 | 51.8* | -30.9% | 74.7* | 311.7% | · | 56.0%
COc1ccc(C(CNC(=O)c2oc3ccc(C)cc3c2C)N2CCOCC2)cc1 (stereo not drawn) | · | -1.9% | · | · | · | ·
CC1(c2ccc3c(c2)OCCO3)NC(=O)N(CC(=O)Nc2c(F)cccc2F)C1=O (stereo not drawn) | · | -3.3% | · | ? | · | -15.3%
Cc1ccccc1NC(NC(=O)OCCn1c([N+](=O)[O-])cnc1C)C(Cl)(Cl)Cl (stereo not drawn) | 2.6 | -15.0% | -7.3 | ? | 12.1% | -26.4%
Cc1nc([N+](=O)[O-])c(N2CCOCC2)n1Cc1ccccc1 | 13.9 | 5.4% | -0.4 | 15.5% | 3.0% | -9.7%
C[C@@H]1C(NC(=O)c2ccccc2)CC2CC1C2(C)C (stereo partly drawn) | 6.3 | -0.7% | 14.9 | -14.1% | -112.3% | 7.38µM*
Cc1ccc(Cl)cc1N1CCN(c2cccc[n+]2C)CC1 | 1.4 | 4.3% | -1.4 | 4.15µM* | -4.2% | 0.738µM*
Cc1[nH]nc2nc(SCC(=O)NCC3CCCO3)n(-c3ccc(Br)cc3)c(=N)c12 (stereo not drawn) | -2.0 | 0.0% | -0.7 | 10.4µM* | 2.5% | 40.3%
CC(=O)OCCCNc1cc(Sc2nc3ccccc3s2)c2nonc2c1[N+](=O)[O-] | 1.7 | 0.1µM* | -7.4 | 5.7% | -6.2% | 27.9%
SMILES | Cycloheximide cs | Sm TGR inh | Shiga inhibitor | Pf growth 48h | NS1 function inh | Pf growth 96h
COc1cccc2c1CCCC2CCCN1CCN(C2CCCCC2)CC1 (stereo not drawn) | 2.0 | · | -4.5 | · | · | ·
O=C(CN1CCN(C/C=C/c2ccccc2)CC1)NC(=O)NC1CCCCC1 | -3.2 | -7.9% | 2.7 | -17.6% | · | 0.0%
CCC(=O)c1ccc(N2CCN(C(=O)c3ccccc3F)CC2)c(F)c1 | 20.3 | -2.8% | -4.7 | 28.5% | · | -0.4%
c1ccc(Nc2ncnc3sccc23)cc1 | 8.0 | -0.9% | 33.5 | 24.7% | -22.3% | 18.3%
CCOC(=O)c1c(C)[nH]c(C(=O)OCC(=O)Nc2cc(C)nn2-c2ccccc2)c1C | · | -0.9% | · | ? | · | ?
COc1ccc(NC(C)=O)c(C)c1 | -2.9 | 12.0% | -9.9 | -0.9% | · | -18.2%
C=CCn1c(SCC(=O)NCc2ccc3c(c2)OCO3)nc2scc(-c3ccccc3)c2c1=O | -2.2 | 9.7% | -5.4 | ? | -5.2% | ?
CCC(=O)Nc1ccc(C2C(=O)c3ccccc3C2=O)cc1 | 25.4* | -14.5% | 35.3 | 39.4% | ? | 105.4%
CCCCn1nc2cc(C(=O)NCc3ccccc3)ccc2c1OCC | -1.5 | 9.9% | -23.1 | 15.5% | -67.8% | ?
CCOc1cc(C2Nc3ccccc3NC3=C2C(=O)CC(C)(C)C3)ccc1O (stereo not drawn) | 13.8* | -16.6% | 7.5 | -22.0% | -4.9% | 407.8%
CC1=CC(C)(C)Nc2ccc(OC(=O)C(C)N3C(=O)c4ccccc4C3=O)cc21 (stereo not drawn) | 0.9 | -9.7% | -36.4 | 13.1µM* | 29.6% | ?
C=CCNC(=O)c1ccc(C(=O)c2ccccc2)cc1 | 24.0* | -8.9% | 109.9* | 45.1% | -61.7% | 36.0%
C=CCNc1ncnc2c1[nH]c1ccccc12 | 10.2* | 4.1% | 12.9 | 13.1µM* | -14.6% | ?
COCCNC(=S)N/N=C(\C)c1ccc(O)cc1 | 2.0 | -25.2% | -3.2 | 29.2% | -5.1% | 37.0%
CC(=O)Nc1cc2c(cc1C(=O)c1ccc(C)cc1)OCCO2 | -0.6 | 7.3% | -14.2 | 1.2% | -7.1% | -6.1%
Cn1c(=O)c2c(ncn2CC(=O)Nc2nc3ccc(F)cc3s2)n(C)c1=O | 12.9* | -18.8% | 31.1 | 20.4% | 10.0% | ·
C=CCN1CC[C@]23c4c5ccc(O)c4O[C@H]2C(=O)CC[C@@]3(O)[C@H]1C5 | 1.3 | 44.7µM*! | -9.4 | 1.3% | -2.2% | 11.5%
CCCN(CCC)CC(C)(C)NS(=O)(=O)c1ccc(Cl)cc1 | -2.7 | 2.0% | -5.5 | 8.5% | 7.5% | 8.0%
Cc1cccc(NC(=O)CSc2nc(C)c(Cc3ccccc3)c(=O)[nH]2)c1C | -4.1 | 2.5% | -19.2 | 8.8% | · | -5.3%
CCOc1ccc(-n2c(SCC(=O)c3ccccc3)nc3c([nH]c4ccccc43)c2=O)cc1 | · | 6.2% | · | · | · | ·
CN(C)C(=O)Cn1cnc2c(cnn2-c2ccc(F)cc2)c1=O | -3.8 | 0.5% | -12.0 | 45.7% | -3.1% | 42.1%
CSCCC1C(C#N)=C(N)Oc2n[nH]c(-c3cccs3)c21 (stereo not drawn) | 0.9 | 12.6µM* | -8.8 | -1.9% | 4.3% | ?
Cc1ccc(C)c(CN2C(=O)c3ccccc3S(=O)c3ccc(C(=O)N(C)Cc4ccccc4)cc32)c1 (stereo not drawn) | · | 6.0% | · | · | · | ·
CN(C)c1ccc(-c2noc(C3CCN(S(=O)(=O)c4cccc(Cl)c4)CC3)n2)cc1 | 2.7 | 8.5% | -8.7 | ? | -15.2% | 0.185µM*
